# G9a block: G9a (human) methyltransferase inhibition. Q96KQ7. AID 504332. Potency, µM (top dose mostly 102 µM), for inactives: at the top dose activity, negative = inhibition, usual class: inhibitors. hit rate 8.8% among 350,000. G9a H3K9 monomethylation, AlphaScreen, 2 h; also: % is scaled to controls: 0 for no effect and ±100 for the full control effect; nearly all actives have a fitted effect of over 75% in size
#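 Enzyme 20 nM + cpd, 15 min RT; add b-H3K9 pep 500 nM / SAM 20 uM; 2 h RT; anti-H3K9me1 Ab 0.5 ug/mL + SA donor / anti-rabbit acceptor beads 20 ug/mL each, 10 min; AlphaScreen read.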
# JMJD2A Tudor inh: blocks the human JMJD2A Tudor domain | O75164 | AlphaScreen JMJD2A-Tudor / H3K4me3 peptide binding | Potency, µM (series often up to 114 µM), for inactives: top-dose activity change, negative = inhibition, actives largely listed as inhibitors | hit rate 4.4% among 390,000 | AID 504339; also: % is scaled to controls: 0 for no effect and ±100 for the full control effect; nearly all actives have a fitted effect of over 50% in size
# L3MBTL1 inh: blocks human L3MBTL1; Q9Y468; AlphaScreen L3MBTL1–H3K9me1 peptide binding; Potency, µM (highest dose often 57.1 µM), for the others: at the top dose activity, negative = inhibition, most hits filed as inhibitors; hit rate 0.66% among 230,000; AID 485360; also: % is scaled to controls: 0 for no effect and ±100 for the full control effect; nearly all actives have a fitted effect of over 60% in size
# Target sequence (Q9Y468 whole entry, looked up): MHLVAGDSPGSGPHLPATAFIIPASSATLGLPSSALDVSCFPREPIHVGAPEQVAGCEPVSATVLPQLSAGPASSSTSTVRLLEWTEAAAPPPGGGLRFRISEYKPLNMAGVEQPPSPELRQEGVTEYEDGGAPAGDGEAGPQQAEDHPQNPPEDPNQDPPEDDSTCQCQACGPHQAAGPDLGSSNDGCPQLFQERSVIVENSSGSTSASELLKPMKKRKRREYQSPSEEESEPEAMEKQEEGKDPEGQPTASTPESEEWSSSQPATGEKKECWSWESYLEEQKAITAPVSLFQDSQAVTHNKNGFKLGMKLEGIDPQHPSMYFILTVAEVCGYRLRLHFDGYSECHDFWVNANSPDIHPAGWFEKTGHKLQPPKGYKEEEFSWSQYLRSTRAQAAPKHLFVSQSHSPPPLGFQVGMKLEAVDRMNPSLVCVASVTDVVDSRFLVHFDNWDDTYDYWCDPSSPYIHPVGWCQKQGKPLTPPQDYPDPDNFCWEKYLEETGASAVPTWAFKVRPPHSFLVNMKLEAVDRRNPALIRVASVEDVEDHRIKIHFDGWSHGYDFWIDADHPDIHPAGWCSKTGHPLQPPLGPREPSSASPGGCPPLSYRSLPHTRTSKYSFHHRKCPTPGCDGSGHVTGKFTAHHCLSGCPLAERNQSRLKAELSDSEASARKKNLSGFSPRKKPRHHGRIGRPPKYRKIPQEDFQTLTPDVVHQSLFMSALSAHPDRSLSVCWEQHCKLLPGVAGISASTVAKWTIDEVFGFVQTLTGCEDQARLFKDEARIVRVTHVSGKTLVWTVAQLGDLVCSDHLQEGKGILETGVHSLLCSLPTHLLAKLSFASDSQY
#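 Displacement of a biotinylated histone H3(1-15) peptide monomethylated at Lys9 (75 nM) from L3MBTL1 (50 nM) was measured by AlphaScreen after a 30 min room-temperature compound incubation; cefsulodin titration served as intraplate control.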
# HP1b chromo inh: blocks HP1-beta chromodomain binding to methylated histone tails | hit rate 0.56% among 390,000 | P83916 | AID 540317 | Potency, µM (series often up to 114 µM), without a hit: at the top dose activity change, negative = inhibition, most hits filed as inhibitors | AlphaScreen HP1-beta / biotin-H3K9me3 peptide binding; also: nearly all actives have a fitted effect of over 70% in size
#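 Compound inhibition of the preformed complex between 50 nM HP1-beta and 50 nM biotinylated H3K9me3 peptide was read by AlphaScreen. Buffer was PBS pH 7.4 with 0.01% Tween-20. Incubations ran 30 min at room temperature, with 10 ug/mL donor/acceptor beads.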
# Sfp inh: Sfp phosphopantetheinyl transferase inhibition. Q9F4F7. Biochemical Sfp PPTase activity, qHTS. Potency, µM, inactives show largest response in the series, negative = inhibition, usual class: inhibitors. hit rate 3.5% among 310,000;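 also: the enzyme is Sfp with the accession as filed and its product quenches rhodamine fluorescence; 0% = enzyme reaction without inhibitor and -100% = no enzyme wells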
#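 Sfp 15 nM + cpd, 15 min RT; start w/ rhodamine-CoA 5 uM, BHQ-2-YbbR 12.5 uM (final); 50 mM Hepes pH 7.6, 10 mM MgCl2, 0.01% NP-40, 0.01% BSA; read 525/598 nm at 0 and 30 min.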
# BAZ2B block: blocks human BAZ2B | hit rate 4.4% among 360,000 | Potency, µM (highest dose often 114 µM), inactives show at the top dose activity change, negative = inhibition, hits mostly inhibitors | AID 504333 | AlphaScreen BAZ2B-H3K14Ac peptide displacement | Q9UIF8; also: % is scaled to controls: 0 for no effect and ±100 for the full control effect; nearly all actives have a fitted effect of over 60% in size
#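 In this displacement format the biotinylated H3(5-23) peptide acetylated at Lys14 serves as ligand at 50 nM, with BAZ2B at 50 nM in PBS pH 7.4 containing 0.01% Tween-20. Donor and acceptor beads are 10 ug/mL final.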
# * marks the source's active call; other numbers are inactive results; ? = inconclusive; . = not tested or not shown; [ ] = dose if it differs, or a comment. Compounds with a hit are over-represented: about 12% of the library has one in this group of screens. Calls follow the shape of the dose curve; as a rule, active = well fitted curve in the direction sought with a large enough effect; inconclusive = small, poorly fitted or top-dose-only effect, or another doubt; inactive = no such curve, though single readings can be large; an effect the other way counts as inactive or inconclusive. Potency is read from the fitted curve at half-maximal effect.
SMILES,G9a block,JMJD2A Tudor inh,L3MBTL1 inh,HP1b chromo inh,Sfp inh,BAZ2B block
CN(CC(=O)Nc1ccccc1Cl)C(=O)Cn1cc(C(F)(F)F)cc(Cl)c1=O,44.7µM*,0.7%,2.7%,22.2%,.,-2.3%
Cc1nc(NC2CCCCC2)c2nc(-c3ccccc3)n(CCCN3CCOCC3)c2n1,.,.,.,.,13.3%,.
CCCCCOC(=O)CSc1nc2c(c(=O)[nH]c(=O)n2C)n1Cc1ccc(Cl)cc1,39.8µM*,-14.6%,-8.2%,8.7%,?,2.7%
O=C(Cc1ccccc1)NCC(=O)OCc1ccc([N+](=O)[O-])cc1,?,-15.1%,8.2%,16.1%,-1.2%,-3.5%
CCCCN(C(=O)c1cc2c(s1)CCC2)c1c(N)n(CCC)c(=O)[nH]c1=O,44.7µM*,?,?,?,.,?
Cc1ccnc(SCC(=O)N2CCc3ccccc3C2)n1,39.8µM*,-8.3%,-5.6%,-5.2%,-10.2%,-27.3%
CCc1nc(SCC(=O)Nc2ccc(N(C)C)cc2)c2ccccc2n1,10µM*,-32.6%,.,1.5%,?,-29.8%
COc1cc2c(cc1OC)CN(C(=O)CCNC(=O)c1ccc(Br)cc1)CC2,?,-6.9%,-2.5%,15.4%,.,-3.9%
Cc1ccc(N(CC(=O)NC2CCCC2)C(=O)CNC(=O)c2cccs2)cc1C,9.5%[59 µM],-6.0%,.,1.1%,1.4%,1.0%
O=C(NC1CCCCCC1)C(=S)NCc1ccccc1,-115.8%[59 µM],49.6%,40.4%,7.5%,56.2µM*,-4.5%
O=C(N/N=C\c1cccnc1)c1cc(-c2ccc(Cl)s2)[nH]n1,31.6µM*,56.2µM*,15.0%,-8.0%,-19.3%,50.1µM*
CCCS(=O)(=O)c1c(S(=O)(=O)CCC)c2c(N)cccn2c1C(=O)c1ccccc1,?,?,.,-14.5%,4.3%,?
CCc1ccc(S(=O)(=O)NC(=S)Nc2ccccc2)cc1,17.8µM*,-19.2%,1.7%,-25.5%,15.8µM*,-3.5%
Cc1nn(-c2ccccc2)c(C)c1NS(=O)(=O)c1ccccc1,13.0%[59 µM],-16.4%,3.9%,22.7%,6.9%,6.4%
CN1CCN(NC(=O)c2cn(-c3ccccc3)nc2-c2ccc(OC(F)F)cc2)CC1,79.4µM*,-21.7%,.,25.3%,7.9%,-29.5%
CCc1ccc(NS(=O)(=O)c2cccc3nonc23)cc1,44.7µM*,-26.3%[11.4 µM],.,-11.8%,-6.7%,?
Cc1nc2ccccn2c1C(=O)CSc1cccc(Cl)c1,36.9%,-14.2%,18.8%,35.1%,-17.6%,16.9%
CCOc1cc(C2C(C#N)=C(N)SC(N)=C2C#N)ccc1OCCN1CCOCC1,2.51µM*,44.7µM*,1.1%,?,-87.0%,-31.3%
O=C1Nc2ccc(S(=O)(=O)NCc3ccco3)c3cccc1c23,.,?,.,-16.8%,.,.
Cc1ccc(C)c(NC(=O)CN(C)C(=O)c2cccc(N3C(=O)CCC3=O)c2)c1,39.8µM*,-5.6%,0.0%,2.8%,.,-3.9%
CCOC(=O)N1CCN(/[N+]([O-])=N/Oc2ccc([N+](=O)[O-])cc2[N+](=O)[O-])CC1,17.8µM*,-19.3%,.,63.2%,-28.2%,.
Cc1cc(C(=O)CN2C(=O)c3ccccc3S2(=O)=O)c(C)n1CC1CCCO1 (stereo unspecified),50.1µM*,?,-0.1%,-4.0%,-10.5%,-34.4%
Cc1cccc(C(=O)Nc2ccc3oc(-c4ccncc4)nc3c2)c1,-35.1%[59 µM],-21.8%,.,71.9%,.,-16.4%
COc1ccc(-n2c(C)cc(C(=O)CSc3nnc(-c4ccoc4C)n3C)c2C)cc1,50.1µM*,?,-10.8%,?,-4.8%,?
Nc1cc(N)nc(SCC(=O)NC(=O)NC2CCCC2)n1,9.1%[2.33 µM],?,0.1%,20.0%,.,4.7%
COc1ccc(-c2cc3ccc(O)c(CN4CCCC4)c3oc2=O)cc1OC,-29.8%[59 µM],-7.8%,.,31.9%[57 µM],.,10.8%
Cc1nn(-c2ccccc2)c(Cl)c1/C=N/Nc1nc2ccccc2n1C,50.1µM*,-34.3%,-1.3%,26.4%,-2.4%,-37.8%
O=C(NCc1ccccc1)C(=O)NCC(c1cccnc1)N1CCN(c2ccccc2)CC1 (stereo unspecified),2.6%[59 µM],27.3%,.,85.0%,.,-7.3%
